Screening data from PubChem BioAssay.
TDP1 cell CPT = qHTS for Inhibitors of human tyrosyl-DNA phosphodiesterase 1 (TDP1): qHTS in cells in presence of CPT. chicken DT40 Tdp1-/-;hTDP1 cells + 20 nM CPT, ATP luminescence, 48 h. Potency, µM (top dose mostly 46.2 µM), hits mostly inhibitors. hit rate 12% among 420,000; also: nearly all actives have a fitted effect of over 55% in size
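Cell growth measured by CellTiter-Glo luminescence after a minimum 48 h, 37 C compound exposure with 20 nM CPT in Tdp1-knockout DT40 cells stably expressing hTDP1, seeded 400/well; qHTS titration format.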
ClpP mod = qHTS Assay for Activators of ClpP; hit rate 1.9% among 340,000; Potency, µM (highest dose often 57.5 µM); purified B. subtilis ClpP, FRET peptide cleavage, 20 min; active = well fitted falling curve with a large enough effect; inconclusive = small, poorly fitted or top-dose-only effect; inactive = no such curve, though single readings can be large or run the other way; also: the source files actives as falling curves though it sought activators and does not explain the sign; nearly all actives have a fitted effect of over 65% in size
Target sequence (P80244 whole entry, looked up): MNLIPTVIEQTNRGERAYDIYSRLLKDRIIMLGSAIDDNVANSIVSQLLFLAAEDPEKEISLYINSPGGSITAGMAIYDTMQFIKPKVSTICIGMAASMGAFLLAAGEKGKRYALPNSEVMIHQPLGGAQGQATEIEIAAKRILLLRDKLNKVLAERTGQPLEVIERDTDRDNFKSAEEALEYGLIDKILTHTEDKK
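Buffer: 100 mM Tris/HCl pH8, 100 mM KCl, 0.05% low protease BSA, 2.5% glycerol, 0.01% Tween-20. ClpP 10 microg/mL final; 20 min RT; delta FRET normalized to ADEP and DMSO controls.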
TDP1 block = qHTS Assay for Inhibitors of Tyrosyl-DNA Phosphodiesterase (TDP1) | Potency, µM (top dose mostly 130 µM), usual class: inhibitors | hit rate 0.28% among 350,000 | recombinant TDP1, AlphaScreen DNA substrate cleavage | Tyrosyl-DNA phosphodiesterase 1 (Homo sapiens), Q9NUW8 | AID 485290, 2010; also: nearly all actives have a fitted effect of over 40% in size
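Tdp1 1 nM final; 15 min RT w/ cpd; substrate 15 nM, 5 min; beads 10 ug/ml, 10 min; AlphaScreen read. Neg ctrl: no enzyme.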
TDP1 cell noCPT = qHTS for Inhibitors of human tyrosyl-DNA phosphodiesterase 1 (TDP1): qHTS in cells in absence of CPT. hit rate 15% among 420,000. DT40 Tdp1-/- hTDP1 cells, no CPT, ATP luminescence, 48 h. Potency, µM (series often up to 46.2 µM), hits mostly inhibitors. AID 686978, 2013; also: nearly all actives have a fitted effect of over 55% in size
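Chicken DT40 Tdp1-/- cells complemented with human TDP1, screened without camptothecin (DMSO vehicle only), 400 cells/well. Compounds pin-transferred, cells incubated at 37 °C for at least 48 hr. Growth read as ATP-dependent luminescence (CellTiter-Glo, 30 min at RT).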
Numbers stand for hits; i = inactive; ? = inconclusive; nt = not tested or not shown; ! = a repeat was not active; [ ] = another dose, or the depositor's remark. Most compounds without a hit are left out; they make up all but 17% or so of the library. Unless noted, calls follow the shape of the dose curve; as a rule, active = well fitted curve in the direction sought with a large enough effect; inconclusive = small, poorly fitted or top-dose-only effect, or another doubt; inactive = no such curve, though single readings can be large; an effect the other way counts as inactive or inconclusive.

SMILES	TDP1 cell CPT	ClpP mod	TDP1 block	TDP1 cell noCPT
CCOC(=O)Cn1cnc(-c2ccc([N+](=O)[O-])cc2)c1	i	i	i	i
Cc1ccc(NC(=O)c2sccc2-n2cccc2)c(C)c1	21µM	i	i	?
CC1CCC(NC(=O)CSc2nncs2)CC1 (centres undefined)	i	nt	nt	i
CCOc1ccccc1C(=O)Nc1ccc(S(=O)(=O)Nc2onc(C)c2C)cc1	i	i	i[12.3 µM]	i
COc1nccnc1NS(=O)(=O)c1ccc(NS(=O)(=O)c2ccc(NC(C)=O)cc2)cc1	i	i	i	i
CC(=O)n1cc(CO)c2ccccc21	i	i	nt	i
O=C(NCCc1c[nH]c2ccccc12)C(=O)NCC1OCCCN1S(=O)(=O)c1cc(F)ccc1F (centres undefined)	i	nt	i	?
CCC(Sc1nc2n[nH]c(C)c2c(=N)n1-c1cccc(Cl)c1)C(=O)NCCOC (centres undefined)	23µM	i	i	13µM
c1ccc(C[C@H]2CNCCN2CC2(c3ccccc3)CC2)cc1	?	i	i	?
CC(NC(=O)C1CCOCC1)c1nnc2n1CCN(Cc1cc3c(cc1Cl)OCO3)CC2 (centres undefined)	i	nt	nt	i
NC(=O)CSc1nc2ccccc2c(=O)n1-c1ccccc1	i	i	nt	i
CCN(CC)c1ccc(NC(=O)c2cccc(C)c2OC)c(C)c1	13µM	i	i	11µM
COC(=O)c1ccccc1NC(=O)Cn1nc(C)c2nn(-c3ccc(Cl)cc3)c(C)c2c1=O	21µM	i	i	26µM
CCO/C=C1/C(=O)N(c2ccc(OC)cc2)C(=O)c2ccccc21	i	i	i	i
O=C(Cn1c(C(=O)N2CCN(C3CCCCC3)CC2)cc2sccc21)c1ccccc1	?	i	i	?
COc1ccc(OC)c(NC(=O)c2nc(S(=O)(=O)Cc3ccccc3)ncc2Cl)c1	0.58µM	nt	i	0.58µM
c1ccc(NC2=NCCN2CCCC2CCCCC2)cc1	16.4µM	i	i	23.1µM
COc1cc(NC(=O)c2cccs2)c(OC)cc1NC(=O)c1cccs1	i	i	nt	i
CCOc1ccccc1C1CC(c2ccc(F)cc2)Nc2nc(N)nn21 (centres undefined)	1.2µM	i	i	?
CC(NC(=O)c1sc2ccccc2c1Cl)C1CCCO1 (centres undefined)	21µM	i	i	?
CCOC(=O)N1CCN(C(=O)/C=C/c2ccc([N+](=O)[O-])cc2)CC1	i	i	i	i
O=C(NCc1ccccn1)c1cnn(-c2nccc(-c3cccs3)n2)c1C1CC1	i[9.04 µM]	nt	nt	i
Cc1cccn2c(=O)nc(SCC(=O)N3CC(C)OC(C)C3)nc12 (centres undefined)	i	32µM	nt	i
CCn1c(SCC(=O)Nc2cc(OC)ccc2OC)nc2c(c1=O)SCC2	?	i	i	26µM
COc1cccc(CN2CCCC(C(=O)N3CCCCC3)C2)c1 (centres undefined)	i	i	nt	i
SMILES	TDP1 cell CPT	ClpP mod	TDP1 block	TDP1 cell noCPT
COc1ccc(NC2=NCC(Cc3ccc(Br)cc3)S2)cc1 (centres undefined)	?	nt	i	25.9µM
CSc1ccc(CNC(=O)Cn2c(-c3cccs3)cc3cc(F)ccc32)cc1	i	?	i	?
O=C(N/N=C/c1ccc2c(c1)OCO2)c1cccc(NC(=O)c2ccccc2Cl)c1	8.2µM	nt	i	8.2µM
Cc1ccc2c(c1)c1c(n2CC(O)Cn2nc(C)c(Br)c2C)C(=O)CCC1 (centres undefined)	20.6µM	i	i	20.6µM
Cc1cccc(N(C(=O)Nc2ccc(Cl)cc2)C2=NCC(C)S2)n1 (centres undefined)	i	nt	i	i
CCCN(CC(=O)Nc1ccccc1OC)C(=O)c1ccc(COc2ccccc2)o1	16.4µM	i	i	?
O=C(CSc1ncnc2[nH]ncc12)Nc1nc(-c2ccc(F)c(F)c2)cs1	13µM	i	nt	21µM
CCOC(=O)N1CCC(NC(=O)c2cc3cc4cc(OC)ccc4nc3o2)CC1	?	?	i	20.6µM
O=C(/C=C/c1ccccc1)NC(=S)NNC(=O)Cc1cccs1	?	i	i	18µM
Cc1ccc(CSCCNS(C)(=O)=O)cc1	i	i	i	i
CC(C)C(C(=O)Nc1ccc2c(c1)OCCOCCOCCOCCO2)N1C(=O)c2ccccc2C1=O (centres undefined)	i	nt	i	i
O=C(Cc1ccc(F)cc1)N1CCC(N2CCC(C(=O)N3CCOCC3)CC2)CC1	i	nt	i	i
Cc1cccn2c(=O)c3cc(S(=O)(=O)c4ccccc4)c(=N)n(Cc4cccnc4)c3nc12	i	nt	nt	23µM
COc1cc2c(cc1OC)CN(C(=O)CSc1nc3[nH]ncc3c(=O)n1-c1ccccc1)CC2	i	i	i	i
CCOc1ccc2nc(NCCO)[nH]c2c1	i	i	i	i
COc1ccc(CC(=O)Nc2cccc(-c3cn4ccccc4n3)c2)cc1	?	20µM	i	?
CC(C)C(OC(=O)CCCC(=O)Nc1nccs1)C(=O)NC1CCCCC1 (centres undefined)	i	i	i	i
COC(=O)c1ccc(C)c(NS(=O)(=O)c2ccc(C)c([N+](=O)[O-])c2)c1	i	i	i	?
O=C(Nc1ccc2c(c1)OCO2)C1CCN(C(=O)c2ccc(Br)cc2)CC1	i	nt	i	?
Cc1ccc(NCCCn2cnc3c(OCc4ccccc4)ncnc32)cc1C	?	i	nt	?
O=C(Nc1cccc(-c2cn3ccccc3n2)c1)c1cnccn1	?	i	i	?
CN(CC(=O)Nc1cccc(F)c1)CC(=O)Nc1cccc(S(=O)(=O)N2CCCCCC2)c1	16µM	i	i	16µM
COc1ccc(NC(=O)CN2CCN(S(=O)(=O)N3CCCCCC3)CC2)cc1	i	i	nt	i
CCCCN(CC)CCNC(=O)c1cc2c(=O)n(CC)c3ccccc3c2s1	16µM	i	i	21µM
Cc1ccc(C)c(C(Nc2ccccc2)c2ccc3ccc(C)nc3c2O)c1 (centres undefined)	21µM	i	nt	18µM
SMILES	TDP1 cell CPT	ClpP mod	TDP1 block	TDP1 cell noCPT
Cc1c(Cl)cccc1NC(=O)CSc1nc(=O)n(CCCN2CCOCC2)c2c1CCCC2	i	i	nt	?
COc1cc(OC)cc(C(=O)OCC(=O)Nc2ccc(N3CCCCC3)cc2)c1	i	i	i	i
CC1(C(=O)NS(=O)(=O)C2CC2)CCCN(C(=O)Cc2ccc(F)cc2)C1 (centres undefined)	?	i	nt	?
O=C(O)Cn1cnc2c(OCc3ccccc3)ncnc21	i	i	i	i
O=S(=O)(CCc1ccccc1)c1nc2ccccc2s1	nt	nt	i	nt
O=C(Nc1cc(-c2ccccc2F)nn1-c1ccccc1)c1ccccc1Br	18µM	i	i	21µM
COC(=O)c1ccc(C)c(NS(=O)(=O)c2ccc3c(c2)OCCO3)c1	0.92µM	i	i	0.92µM
